A short description of experiment [1]: yeast TOR pathway RPL19A-GFP modulators, primary screen, cell-based, S. cerevisiae, multiplex flow cytometry (AID 1862; in the data active = percent of DMSO control GFP below about 86%;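 note: lower values mimic rapamycin by blocking the RPL19A rise seen in DMSO cells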). The note with it: S. cerevisiae RPL19A-GFP strain, flow cytometry fluorescence, 3 h; at 10 µM; stronger effect = lower value. (In flow cytometry, cells or beads pass a laser one at a time.)
Experiment [2] is described as follows: modulators of MEP2-GFP levels in yeast, primary screen, S. cerevisiae, multiplex flow cytometry (AID 1867;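 active = GFP response, as percent of the DMSO control, above the screen-wide mean plus 3 SD, about 139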;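 note: median GFP channel fluorescence of barcode-gated MEP2-GFP cells measured by flow cytometry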). The note with it: S. cerevisiae MEP2-GFP strain, 3 h, at 10 µM, stronger effect = higher value, 100% means same as DMSO wells.
Experiment [3] in a line: modulators of CIT2-GFP expression in yeast, primary screen, S. cerevisiae, GFP fusion, multiplex flow cytometry (AID 1870;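 active = percent response above a set limit, the screen-wide mean plus 3 SD, cut at about 130% in these data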;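 note: barcoded CIT2-GFP strain pooled with four other GFP strains with rapamycin as positive control; median GFP fluorescence per well over plate mean of DMSO wells so 100% = DMSO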). The note with it: 3 h, at 10 µM, stronger effect = higher value.
Experiment [4] in a line: modulators of LAP4-GFP expression in yeast, primary screen, S. cerevisiae, multiplex flow cytometry (AID 1873;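 active = GFP signal, as percent of the solvent control, above the screen mean plus 3 SD, about 149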). The note with it: 3 h, at 10 µM, stronger effect = higher value.
Experiment [5] in a line: modulators of AGP1-GFP expression in yeast TOR pathway, primary screen, cell-based, multiplex flow cytometry, S. cerevisiae (AID 1887;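 active = GFP signal above the screen-wide mean plus 3 SD, that is over about 124.5% of the solvent control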;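 note: AGP1-GFP fusion strain of S. cerevisiae within a five-strain barcoded multiplex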). The note with it: 3 h, at 10 µM, stronger effect = higher value.
Experiment [6] in a line: inhibitors of CD8+ T cell-vesicle binding, pilot screen, LFA-1/ICAM-1 modulator project, MLPCN validation set, flow cytometry (AID 2523;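 active = response below a set limit, under 55% cells CD8-positive and vesicle-bound, and CD8 cells' 90th-percentile brightness under 279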;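 for vesicle binding response: mean PE anti-B7-1 fluorescence of CD8+ cells relative to row control; 100% = QL9-loaded vesicles with DMSO vehicle in the same plate row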). The note with it: 2C mouse CD8+ T cells, at 7 µM, stronger effect = lower value; double positive events: measured here: CD8+/vesicle+ event percentage.
Experiment [7] deals with Integrin beta-1 (Homo sapiens) + Integrin alpha-4 (Homo sapiens) (UniProt P13612+P05556). Nature of the experiment: inhibition of HUTS-21 binding to VLA-4, pilot screen, VLA-4 allosteric modulator project, U937 cells, HUTS-21 mAb, flow cytometry, validation set (AID 2674;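 active = inhibition above 50%, about 3 SD of the validation set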;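 note: antibody binding induced by the VLA-4 ligand LDV present at three times its Kd; 0% = LDV ligand with antibody and no compound and 100% = antibody without LDV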). The note with it: HUTS-21 LIBS mAb binding, at 6.7 µM, stronger effect = higher value, binding induced by LDV ligand.
Sequence of Integrin beta-1 (Homo sapiens) + Integrin alpha-4 (Homo sapiens) (P05556 whole entry, looked up): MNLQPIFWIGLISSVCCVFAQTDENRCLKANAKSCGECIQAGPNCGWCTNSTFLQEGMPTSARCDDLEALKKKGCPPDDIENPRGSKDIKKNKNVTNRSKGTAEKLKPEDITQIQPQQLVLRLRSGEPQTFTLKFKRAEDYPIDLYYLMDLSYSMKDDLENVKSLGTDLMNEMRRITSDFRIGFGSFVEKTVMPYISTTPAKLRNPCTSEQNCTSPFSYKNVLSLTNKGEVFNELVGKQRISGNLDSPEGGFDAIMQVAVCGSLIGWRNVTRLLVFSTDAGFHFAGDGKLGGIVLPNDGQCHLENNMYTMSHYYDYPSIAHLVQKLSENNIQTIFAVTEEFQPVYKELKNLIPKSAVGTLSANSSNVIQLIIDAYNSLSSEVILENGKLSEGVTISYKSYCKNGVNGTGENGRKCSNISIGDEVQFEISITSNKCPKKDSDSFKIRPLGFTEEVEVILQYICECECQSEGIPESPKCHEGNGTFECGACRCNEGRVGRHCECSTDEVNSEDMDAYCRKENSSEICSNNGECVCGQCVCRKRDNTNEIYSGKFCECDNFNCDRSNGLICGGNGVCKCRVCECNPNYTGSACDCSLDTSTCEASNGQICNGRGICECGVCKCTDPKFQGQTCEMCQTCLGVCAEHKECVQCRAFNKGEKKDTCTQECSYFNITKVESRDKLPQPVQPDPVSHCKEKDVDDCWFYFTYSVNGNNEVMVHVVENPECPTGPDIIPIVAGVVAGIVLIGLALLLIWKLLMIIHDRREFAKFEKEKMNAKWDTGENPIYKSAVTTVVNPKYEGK
Sequence of Integrin beta-1 (Homo sapiens) + Integrin alpha-4 (Homo sapiens) (P13612 whole entry, looked up): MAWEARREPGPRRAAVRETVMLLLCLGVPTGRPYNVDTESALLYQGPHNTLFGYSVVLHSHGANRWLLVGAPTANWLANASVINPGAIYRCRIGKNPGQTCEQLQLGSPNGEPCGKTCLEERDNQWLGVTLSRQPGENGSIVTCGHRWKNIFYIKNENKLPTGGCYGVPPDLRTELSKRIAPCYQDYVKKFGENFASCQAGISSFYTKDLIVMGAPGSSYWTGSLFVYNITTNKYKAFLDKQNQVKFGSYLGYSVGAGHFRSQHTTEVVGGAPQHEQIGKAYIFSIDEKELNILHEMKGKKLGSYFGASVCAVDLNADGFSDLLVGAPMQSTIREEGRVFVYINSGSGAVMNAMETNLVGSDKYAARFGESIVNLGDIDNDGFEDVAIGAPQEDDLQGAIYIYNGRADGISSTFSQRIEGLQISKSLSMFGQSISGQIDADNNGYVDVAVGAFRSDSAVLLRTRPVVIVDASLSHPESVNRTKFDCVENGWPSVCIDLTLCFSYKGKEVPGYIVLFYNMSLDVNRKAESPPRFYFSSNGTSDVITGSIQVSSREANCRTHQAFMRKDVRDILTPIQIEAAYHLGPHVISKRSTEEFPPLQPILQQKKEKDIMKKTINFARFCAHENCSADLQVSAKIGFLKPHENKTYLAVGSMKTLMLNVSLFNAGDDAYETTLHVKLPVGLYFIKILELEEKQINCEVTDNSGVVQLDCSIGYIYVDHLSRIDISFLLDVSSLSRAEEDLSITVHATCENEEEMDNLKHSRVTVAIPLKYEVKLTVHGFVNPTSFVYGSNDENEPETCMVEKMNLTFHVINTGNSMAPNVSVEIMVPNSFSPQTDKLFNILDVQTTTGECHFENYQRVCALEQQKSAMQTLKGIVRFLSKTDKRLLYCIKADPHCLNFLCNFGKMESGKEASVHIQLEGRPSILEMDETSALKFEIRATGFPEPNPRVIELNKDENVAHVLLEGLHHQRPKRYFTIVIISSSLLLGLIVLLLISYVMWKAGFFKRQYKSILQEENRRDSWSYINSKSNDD

A short description of experiment [8]: superoxide lowering in aged yeast cells, pilot screen, validation compound set (AID 2706;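 active = superoxide response below 65% of plate, a cut near 3 SD across the whole screen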;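 note: yeast exposed to compound for one week at 30 degrees C before staining; 100% = mean of all compound wells on the same plate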). The note with it: S. cerevisiae aging, superoxide DHE fluorescence; at 10 µM; stronger effect = lower value.
The target of experiment [9] is Beta-adrenergic receptor kinase 1 (Homo sapiens) (UniProt P25098). Nature of the experiment: GRK2 binders displacing RNA aptamer, biochemical, validation, human GRK2, bead flow cytometry (AID 488806). The note with it: bead-bound GRK2, FAM-aptamer displacement, at 10 µM, stronger effect = higher value.
Sequence of Beta-adrenergic receptor kinase 1 (Homo sapiens) (P25098 whole entry, looked up): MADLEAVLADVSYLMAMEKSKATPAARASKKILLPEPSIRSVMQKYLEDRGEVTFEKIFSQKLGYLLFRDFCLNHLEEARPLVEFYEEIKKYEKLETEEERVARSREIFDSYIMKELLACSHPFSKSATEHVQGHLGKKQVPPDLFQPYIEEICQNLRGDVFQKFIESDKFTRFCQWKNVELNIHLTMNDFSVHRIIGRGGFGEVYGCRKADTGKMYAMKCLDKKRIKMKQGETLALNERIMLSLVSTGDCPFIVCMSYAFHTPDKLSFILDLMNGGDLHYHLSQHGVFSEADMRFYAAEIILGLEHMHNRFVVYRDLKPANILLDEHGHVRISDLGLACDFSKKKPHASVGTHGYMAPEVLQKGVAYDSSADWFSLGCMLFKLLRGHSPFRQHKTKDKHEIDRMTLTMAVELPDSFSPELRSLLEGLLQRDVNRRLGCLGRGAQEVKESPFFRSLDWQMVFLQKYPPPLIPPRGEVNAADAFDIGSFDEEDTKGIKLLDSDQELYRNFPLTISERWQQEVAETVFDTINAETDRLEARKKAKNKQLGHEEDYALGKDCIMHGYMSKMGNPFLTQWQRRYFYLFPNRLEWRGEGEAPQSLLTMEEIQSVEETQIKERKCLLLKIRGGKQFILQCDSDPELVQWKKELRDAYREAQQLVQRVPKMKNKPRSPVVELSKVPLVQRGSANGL
In experiment [10] the target is Beta-2 adrenergic receptor (Homo sapiens) (UniProt P07550). Kind of experiment: beta2AR agonists driving receptor internalization, pilot screen, cell-based, FAP fluorogen, flow cytometry, validation set (AID 504459;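 active = percent response above 42, roughly 3 SD of non-fluorescent test compounds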;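 note: agonist-driven loss of surface beta2AR via internalization measured by FAP dye flow cytometry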). The note with it: Am2.2-beta2AR cells, FAP surface receptor flow cytometry; at 10 µM; stronger effect = higher value.
Sequence of Beta-2 adrenergic receptor (Homo sapiens) (P07550 whole entry, looked up): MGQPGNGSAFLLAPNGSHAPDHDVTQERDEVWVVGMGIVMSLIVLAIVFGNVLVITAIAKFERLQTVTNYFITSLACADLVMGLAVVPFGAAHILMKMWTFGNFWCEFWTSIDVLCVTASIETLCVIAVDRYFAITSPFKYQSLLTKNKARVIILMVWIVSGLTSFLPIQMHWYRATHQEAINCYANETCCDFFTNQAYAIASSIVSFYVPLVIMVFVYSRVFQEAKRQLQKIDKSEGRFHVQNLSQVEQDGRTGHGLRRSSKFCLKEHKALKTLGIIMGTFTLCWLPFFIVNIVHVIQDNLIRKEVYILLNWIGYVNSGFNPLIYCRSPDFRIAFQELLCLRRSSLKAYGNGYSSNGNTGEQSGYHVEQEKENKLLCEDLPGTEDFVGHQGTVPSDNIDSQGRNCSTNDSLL
The target in experiment [11] is AP-2 complex subunit beta (Homo sapiens) (UniProt P63010). Nature of the experiment: inhibitors of arrestin peptide binding to AP2, pilot screen, biochemical, validation set, GST-AP2 beads, flow cytometry (AID 504541;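 active = inhibition above 54%, about 3 SD of non-fluorescent compounds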;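 note: AP2 carries R879A mutation and is captured from E. coli lysate; bead-bound FITC arrestin peptide fluorescence measuring arrestin peptide binding to AP2; 0% = DMSO wells and 100% = excess unlabeled arrestin peptide control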). The note with it: FITC arrestin peptide, at 10 µM, stronger effect = higher value, AP2 beta2 appendage fragment, R879A mutant.
Sequence of AP-2 complex subunit beta (Homo sapiens) (P63010 whole entry, looked up, the tested form may be a part, one chain of several): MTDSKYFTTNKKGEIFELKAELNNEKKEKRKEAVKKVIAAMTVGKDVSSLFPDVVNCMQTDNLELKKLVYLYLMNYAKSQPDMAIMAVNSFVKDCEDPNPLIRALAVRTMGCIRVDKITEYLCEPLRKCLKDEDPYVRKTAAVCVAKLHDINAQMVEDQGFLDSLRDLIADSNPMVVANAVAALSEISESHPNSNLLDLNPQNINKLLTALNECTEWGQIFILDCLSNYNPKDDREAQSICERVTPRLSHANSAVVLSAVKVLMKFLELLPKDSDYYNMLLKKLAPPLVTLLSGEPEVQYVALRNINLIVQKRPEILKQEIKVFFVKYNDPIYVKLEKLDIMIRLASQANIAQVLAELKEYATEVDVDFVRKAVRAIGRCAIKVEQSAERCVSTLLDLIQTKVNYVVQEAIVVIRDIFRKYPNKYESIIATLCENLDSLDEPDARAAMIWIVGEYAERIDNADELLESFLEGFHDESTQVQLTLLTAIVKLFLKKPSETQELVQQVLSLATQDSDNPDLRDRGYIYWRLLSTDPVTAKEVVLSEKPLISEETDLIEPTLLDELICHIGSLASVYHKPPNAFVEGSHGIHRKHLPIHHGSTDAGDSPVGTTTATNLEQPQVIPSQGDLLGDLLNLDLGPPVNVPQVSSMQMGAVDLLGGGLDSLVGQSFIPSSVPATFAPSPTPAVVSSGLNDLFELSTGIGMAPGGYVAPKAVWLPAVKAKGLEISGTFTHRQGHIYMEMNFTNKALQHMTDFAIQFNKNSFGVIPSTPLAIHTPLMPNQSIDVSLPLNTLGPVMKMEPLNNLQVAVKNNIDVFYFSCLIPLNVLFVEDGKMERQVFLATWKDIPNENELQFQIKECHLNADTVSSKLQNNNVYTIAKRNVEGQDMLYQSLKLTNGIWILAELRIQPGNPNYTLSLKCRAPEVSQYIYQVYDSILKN
Experiment [12] is described as follows: yeast V-ATPase proton transport modulators, S. cerevisiae, pHLuorin, HTS validation (AID 504600; in the data active = response above about 15%;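 note: plate controls were DMSO for no effect and reference compound for full effect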). The note with it: S. cerevisiae pHLuorin cytosolic pH, at 10 µM, stronger effect = higher value.
Experiment [13] concerns anti-desmoglein-3 scFv antibody binding to human DSG3. Kind of experiment: inhibitors of anti-DSG3 scFv binding to DSG3, pilot screen, biochemical, validation compound set, bead-based, flow cytometry (AID 588368;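 active = binding below the plate cutoff, the plate median minus 3 SD, with a reading above zero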;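 note: signal is the median channel fluorescence of bead-bound GFP antibody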). The note with it: Protein G beads, DSG3-Fc, scFv-GFP binding, at 10 µM, stronger effect = lower value.
The nature of experiment [14]: inhibitors of fungal efflux pumps CDR1, CDR2, MDR1, pilot screen, validation compound set, multiplex, phenotypic (AID 588506;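 active = efflux inhibition above 0.42, the validation set average plus 4 SD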;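 note: Nile Red retained in cells so higher fluorescence means more efflux inhibition; 0 = negative control wells and 1 = enniatin B 25 µM full block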). The note with it: S. cerevisiae pump-expressing triplex, Nile Red efflux flow cytometry; at 10 µM; stronger effect = higher value; the pumps come from Candida albicans.
The target of experiment [15] is ATP-binding cassette sub-family B member 6 (Homo sapiens) (UniProt Q9NP58). Nature of the experiment: ABCB6 transporter inhibitors, pilot screen, K562-ABCB6 cells, flow cytometry, validation set (AID 588550;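 active = inhibition above the screen-wide mean plus 3 SD, about 51%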;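 note: 0% = DMSO wells and 100% = benzethonium chloride 70 µM positive control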). The note with it: K562-ABCB6 porphyrin accumulation, 1 h, at 10 µM, stronger effect = higher value.
Sequence of ATP-binding cassette sub-family B member 6 (Homo sapiens) (Q9NP58 whole entry, looked up): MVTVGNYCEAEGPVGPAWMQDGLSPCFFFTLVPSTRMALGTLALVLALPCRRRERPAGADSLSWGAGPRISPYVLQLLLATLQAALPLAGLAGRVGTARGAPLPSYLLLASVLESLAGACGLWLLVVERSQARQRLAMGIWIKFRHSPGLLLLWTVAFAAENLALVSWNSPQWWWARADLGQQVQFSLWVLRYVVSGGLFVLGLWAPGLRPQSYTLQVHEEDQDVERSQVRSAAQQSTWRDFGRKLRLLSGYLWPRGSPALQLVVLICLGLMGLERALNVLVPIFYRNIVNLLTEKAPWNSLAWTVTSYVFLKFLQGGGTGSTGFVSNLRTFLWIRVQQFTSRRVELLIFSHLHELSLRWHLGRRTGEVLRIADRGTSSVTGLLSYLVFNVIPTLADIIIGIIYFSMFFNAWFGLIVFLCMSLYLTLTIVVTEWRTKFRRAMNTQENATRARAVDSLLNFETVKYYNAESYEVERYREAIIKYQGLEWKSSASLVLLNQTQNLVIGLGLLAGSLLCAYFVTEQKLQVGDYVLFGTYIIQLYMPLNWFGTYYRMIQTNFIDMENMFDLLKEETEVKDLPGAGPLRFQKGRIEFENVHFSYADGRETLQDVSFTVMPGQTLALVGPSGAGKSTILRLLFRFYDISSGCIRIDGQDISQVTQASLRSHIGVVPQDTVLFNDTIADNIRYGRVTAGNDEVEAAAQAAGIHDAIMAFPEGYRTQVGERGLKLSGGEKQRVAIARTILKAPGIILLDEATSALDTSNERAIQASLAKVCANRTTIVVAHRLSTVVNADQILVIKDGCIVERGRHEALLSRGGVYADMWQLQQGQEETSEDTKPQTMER
Experiment [16] in a line: promoters of myeloid differentiation in arrested cells, primary screen, cell-based, GFP/MAC1 double positive, flow cytometry, validation set (AID 588685;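 active = differentiation response of at least 50%, scaled between solvent and reference control, from cells with both markers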;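 note: compound exposure lasts four days before antibody staining and flow analysis; 0% = DMSO wells and 100% = 5 µM fulvestrant positive control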). The note with it: ER-HoxA9 marrow cells, stronger effect = higher value, normalized: vehicle 0, fulvestrant 100.

Results filed as inconclusive are left out. Activity calls are given as the source filed them.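 Rule for the calls, unless noted: active = aptamer binding inhibition above 30%, about 3 SD of noise from non-fluorescent compounds; inactive = inhibition at or below 30%.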

As for `O=C(O)C1CSC(c2ccc3c(c2)OCO3)N1` (stereo not drawn), in experiment [1], the percent of DMSO control GFP was 93.9% (inactive). Besides, the GFP response vs DMSO was 121% (inactive) in [2] and 78.7% (inactive) in experiment [4]. Also, the percent response of DMSO control in [3] was 101% (inactive). For the same molecule, the GFP response, % of DMSO in experiment [5] is 90.3% (inactive). In [6], the double positive events is 61.8%. Further, in experiment [6], the vesicle binding response was 197% (inactive). In addition, the results for the inhibition in experiment [7], in [11] and in experiment [15] were -7.12% (inactive), -4.96% (inactive) and 9% (inactive), respectively. The superoxide response (% of plate) in [8] is 86.1% (inactive). Besides, the aptamer binding inhibition in [9] is 3% (inactive). The response is -4.07% (inactive) in experiment [10] and 0.02% (inactive) in experiment [12]. Also, the binding (% of control) in experiment [13] is 105% (inactive). Further, in [14], the efflux inhibition (fraction of control) was -0.2 (inactive). Besides, the differentiation response in experiment [16] is -4.91% (inactive).

On to `Cc1ccc(O)c(CCc2ccccc2)n1`, for which the percent of DMSO control GFP in experiment [1] is 100% (inactive). Moreover, the GFP response vs DMSO in [2] was 109% (inactive); in experiment [4], 90.7% (inactive). Further, the percent response of DMSO control in [3] was 94.2% (inactive). Further, the GFP response, % of DMSO in experiment [5] was 98.3% (inactive). Also, the double positive events in [6] turned out to be 61.6%. Further, the vesicle binding response in experiment [6] was 222% (inactive). Also, the inhibition was -4.6% (inactive) in experiment [7], 3.07% (inactive) in experiment [11] and 19% (inactive) in experiment [15]. Further, the superoxide response (% of plate) in experiment [8] is 106% (inactive). Further, the aptamer binding inhibition in experiment [9] is 2% (inactive). Besides, the response in experiment [10] is -1.92% (inactive); in experiment [12] it was 0.6% (inactive). Further, the binding (% of control) in experiment [13] is 98.4% (inactive). Also, the efflux inhibition (fraction of control) in experiment [14] was -0.04 (inactive). Moreover, the differentiation response in [16] is 6.11% (inactive).

Take `c1ccc(Nc2ccccn2)nc1`: in experiment [1], the percent of DMSO control GFP was 98.6% (inactive). Moreover, the GFP response vs DMSO is 105% (inactive) in [2] and 115% (inactive) in experiment [4]. In addition, the percent response of DMSO control in experiment [3] is 88.2% (inactive). In addition, the GFP response, % of DMSO in [5] was 100% (inactive). The double positive events in experiment [6] stood at 59.3%. Also, the vesicle binding response in experiment [6] was 190% (inactive). Besides, the inhibition in [7] was -3.16% (inactive); in [11], -0.14% (inactive); in [15] it was 4% (inactive). The superoxide response (% of plate) in experiment [8] was 97.5% (inactive). The aptamer binding inhibition in experiment [9] was 3% (inactive). For the same molecule, the response is -8.84% (inactive) in experiment [10] and -2.96% (inactive) in experiment [12]. In addition, in [13], the binding (% of control) is 103% (inactive). The efflux inhibition (fraction of control) in experiment [14] is 0.26 (inactive). The differentiation response in experiment [16] is 7.2% (inactive).

For `O=C(Cc1ccccc1)NNC(=O)Cc1ccccc1`, in [1], the percent of DMSO control GFP is 101% (inactive). Besides, the GFP response vs DMSO in experiment [2] is 108% (inactive); in experiment [4] it was 94% (inactive). In experiment [3], the percent response of DMSO control is 102% (inactive). Also, in experiment [5], the GFP response, % of DMSO was 98.9% (inactive). In addition, in [6], the double positive events was 63.3%. The vesicle binding response in [6] was 224% (inactive). The inhibition in experiment [7] was -5.64% (inactive); in experiment [11] it was 53.7% (inactive); in experiment [15] it was 2% (inactive). In addition, the superoxide response (% of plate) in experiment [8] is 113% (inactive). Further, the aptamer binding inhibition in experiment [9] was -1% (inactive). The response in experiment [10] was -7.57% (inactive); in experiment [12], -12.3% (inactive). In addition, in [13], the binding (% of control) was 91.9% (inactive). Moreover, in [14], the efflux inhibition (fraction of control) is 0.27 (inactive). Also, in experiment [16], the differentiation response was 24.7% (inactive).

The inhibition is the drop in the measured response relative to a control, in per cent.
